Measurements as given in PubChem BioAssay (NCI).
About 83,000 compounds went through this panel and 20% of them were active in at least one assay; those are over-represented in the sample as a whole.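 Single-dose data. Exposure time 48 hours. Values below 10 considered active.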 Activity calls are given as the source filed them.

test system: CAKI-1 renal; assay: NCI-60 one-dose screen, 48 h (100 = growth as untreated, 0 = no growth, -100 = all killed); settings: 10 µM unless noted

SMILES | growth
O=C(O)Cc1ccccn1 | 93.9% (inactive)
CC(C)(C)CC1(C)NC(=O)NC1=O (stereo unspecified) | 102% (inactive)
COc1cc(CC#N)c([N+](=O)[O-])cc1OC | 102% (inactive)
CN(C)CCOC(=O)Nc1ccc(Cc2ccc(NC(=O)OCCN(C)C)cc2)cc1 | 73% [100 µM] (inactive)
Cc1cc2nc(C)c(C)nc2cc1C | 81.8% (inactive)
CCCCc1ccc2nc(NC(=O)OC)[nH]c2c1 | 19.5% (inactive)
NCC(O)C(O)C(O)C(O)CO (stereo unspecified) | 88.6% (inactive)
CCNc1ccc2ccccc2c1N=Nc1ccc(N=Nc2ccccc2)cc1 | 107% (inactive)
O=Cc1ccc(O)c(O)c1 | 112% (inactive)
CC(=O)C1C(=O)C(=O)N(c2cccc([N+](=O)[O-])c2)C1=O (stereo unspecified) | 102% (inactive)
C1Cc2onc(-c3noc4c3CCC4)c2C1 | 94.5% (inactive)
O=C(O)c1cc(I)ccc1O | 103% (inactive)
C=CCS(C)(=O)=O | 92.5% (inactive)
O=C(OCc1ccccc1)n1nnc2ccccc21 | 93.1% (inactive)
CC(=O)N=c1ccc2nc3c(cc(N)c4ccccc43)oc-2c1 | -23.1% (active)
CN1CCCN(C(c2ccccc2)c2ccc(Cl)cc2)CC1 (stereo unspecified) | 77.5% (inactive)
COc1ccc(/C=C\C(=O)/C=C/c2ccc(OC)cc2)cc1 | 87.5% (inactive)
CCOC(=O)c1ccc(NC(C)=O)o1 | 103% (inactive)
CCOC(=O)c1cc(Cl)c(O)c(Cl)c1 | 109% (inactive)
NNc1ncccn1 | 102% (inactive)
CCCC1OC(c2ccco2)OCC1CC (stereo unspecified) | 88.2% (inactive)
